Data taken from PubChem BioAssay (Tox21).
“And” between values parts separate entries of the source, which are not always exact repeats. Equal values may be shown once. Inconclusive results are not listed. The source holds several records for some structures; these can differ, active in one and inactive in another. The source made the active and inactive calls. Unless noted, calls follow the shape of the dose curve; as a rule, active = well fitted curve in the direction sought with a large enough effect in the repeat runs; inconclusive = weak or mixed curves; inactive = no such curve, though single readings can be large; an effect the other way counts as inactive or inconclusive.

Tests used:
[1] = qHTS assay to identify small molecule agonists of the sonic hedgehog signaling (Shh) pathway (AID 1259368; calls by dose curve;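 also: NIH/3T3-derived 3T3Gli1-Luc cells carrying a stable Gli1-driven firefly luciferase reporter; series mostly up to about 92 µM; nearly all actives have a fitted effect of over 15% in size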)
In short: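 Cells of a mouse NIH/3T3 clone stably expressing luciferase under the Gli1 transcriptional response element are exposed to test chemicals for 24 hr at 37 C. Pathway activation is detected as a rise in luminescence.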

[2] = qHTS assay to identify small molecule antagonists of the sonic hedgehog signaling (Shh) pathway (AID 1259369; calls by dose curve; also: nearly all actives have a fitted effect of over 45% in size; also: potency is read from the fitted curve at half-maximal effect)
In short: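 Cells are plated and held 4hr at 37 C, compounds (DMSO) are pinned in, conditioned medium is added to stimulate the pathway, and after 24hr luciferase reagent is added for 30min before luminescence is read.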

[3] = target: Estrogen receptor beta (Homo sapiens) (UniProt Q92731); test: qHTS assay to identify small molecule agonists of the estrogen receptor beta (ER-beta) signaling pathway (AID 1259377; active = well fitted activation curve with a large enough effect in the signal ratio in the repeat runs, not every such curve was filed as active; the % refers to the signal ratio; also: potency is read from the fitted curve at half-maximal effect)
Estrogen receptor beta (Homo sapiens), sequence (Q92731 whole entry, looked up): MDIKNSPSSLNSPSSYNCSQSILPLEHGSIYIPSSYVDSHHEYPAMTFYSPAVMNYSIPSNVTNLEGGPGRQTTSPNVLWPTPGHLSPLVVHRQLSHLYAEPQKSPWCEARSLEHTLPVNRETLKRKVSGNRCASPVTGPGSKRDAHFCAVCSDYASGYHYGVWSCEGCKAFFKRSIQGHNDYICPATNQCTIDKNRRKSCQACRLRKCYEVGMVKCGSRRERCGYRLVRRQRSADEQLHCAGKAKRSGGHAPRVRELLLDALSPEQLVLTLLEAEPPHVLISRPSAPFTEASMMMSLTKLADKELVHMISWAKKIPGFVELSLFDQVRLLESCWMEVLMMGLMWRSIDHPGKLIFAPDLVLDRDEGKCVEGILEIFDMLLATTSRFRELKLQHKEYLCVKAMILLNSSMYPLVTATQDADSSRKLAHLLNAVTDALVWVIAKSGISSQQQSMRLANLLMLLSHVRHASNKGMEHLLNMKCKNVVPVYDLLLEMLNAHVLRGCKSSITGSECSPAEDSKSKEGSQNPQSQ
In short: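 Measured by fluorescence intensity from a B/G FRET beta-lactamase substrate (2 h, room temperature) in ER-beta-UAS-bla HEK293T cells treated with DMSO-dissolved compounds for 16 hr at 37C and 5% CO2.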

[4] = target: Estrogen receptor beta (Homo sapiens) (UniProt Q92731); test: qHTS assay to identify small molecule antagonists of the estrogen receptor beta (ER-beta) signaling pathway (AID 1259378; active = well fitted inhibition curve with a large enough effect in the signal ratio in the repeat runs, not every such curve was filed as active; the % refers to the signal ratio)
In short: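 ER-beta-UAS-bla HEK293T (GripTite) cells in 2% charcoal-stripped FBS medium were preincubated 6 hr at 37C, dosed with compound, then stimulated with 1 nM E2 (final) for 16 hr; beta-lactamase reporter read by B/G FRET fluorescence after 2 hr substrate loading.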

[5] = qHTS assay to identify small molecule agonists of the androgen receptor (AR) signaling pathway in the presence of an antagonist - cell viability counter screen (AID 1259379);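 also: MDA-kb2 human breast cancer cells carrying an MMTV luciferase reporter; series mostly up to about 92 µM; nearly all actives have a fitted effect of over 25% in size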
In short: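 Cytotoxicity is assessed by CellTiter-Fluor in MDA-kb2 cells carrying an MMTV-driven luciferase reporter. Cells receive 3.0uM nilutamide plus compounds at 15 concentrations and incubate 16 hr at 37C without CO2 before fluorescence reading.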

[6] = qHTS assay to identify small molecule agonists of the estrogen receptor beta (ER-beta) signaling pathway - cell viability counter screen (AID 1259380); also: nearly all actives have a fitted effect of over 30% in size; also: potency is read from the fitted curve at half-maximal effect
In short: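 Cytotoxicity is measured in parallel with the reporter screen: after 16 hr compound exposure at 37C and a 2 hr LiveBLAzer step, CellTiter-Glo is added to the same ER-beta-UAS-bla HEK293T wells and luminescence read after 30 min.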

[7] = qHTS assay to identify small molecule antagonists of the estrogen receptor beta (ER-beta) signaling pathway - cell viability counter screen (AID 1259382); also: series mostly up to about 92 µM; nearly all actives have a fitted effect of over 55% in size
In short: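 Cytotoxicity counter screen multiplexed with the beta-lactamase antagonist assay: GripTite HEK293T ER-beta-bla cells were treated 16 hr with test chemicals in the presence of 1nM 17-beta-estradiol, and viability was measured by CellTiter-Glo.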

[8] = qHTS assay to identify small molecule agonists or antagonists of the thyroid stimulating hormone receptor (TSHR) signaling pathway - wild type cell line counter screen (AID 1259384; calls by dose curve)
In short: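 Wild-type HEK293 cells were plated 18 h at 37 C/5% CO2, pin-dosed with compound plus Ro20-1724 medium, held 30 min at room temperature, then given cAMP-d2 and anti-cAMP-cryptate; fluorescence was read after 1 h. Fifteen concentrations, triplicate.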

[9] = target: Thyrotropin receptor (Homo sapiens) (UniProt P16473); test: qHTS assay to identify small molecule antagonists of the thyroid stimulating hormone receptor (TSHR) signaling pathway (AID 1259385; calls by dose curve; also: nearly all actives have a fitted effect of over 20% in size)
Thyrotropin receptor (Homo sapiens), sequence (P16473 whole entry, looked up): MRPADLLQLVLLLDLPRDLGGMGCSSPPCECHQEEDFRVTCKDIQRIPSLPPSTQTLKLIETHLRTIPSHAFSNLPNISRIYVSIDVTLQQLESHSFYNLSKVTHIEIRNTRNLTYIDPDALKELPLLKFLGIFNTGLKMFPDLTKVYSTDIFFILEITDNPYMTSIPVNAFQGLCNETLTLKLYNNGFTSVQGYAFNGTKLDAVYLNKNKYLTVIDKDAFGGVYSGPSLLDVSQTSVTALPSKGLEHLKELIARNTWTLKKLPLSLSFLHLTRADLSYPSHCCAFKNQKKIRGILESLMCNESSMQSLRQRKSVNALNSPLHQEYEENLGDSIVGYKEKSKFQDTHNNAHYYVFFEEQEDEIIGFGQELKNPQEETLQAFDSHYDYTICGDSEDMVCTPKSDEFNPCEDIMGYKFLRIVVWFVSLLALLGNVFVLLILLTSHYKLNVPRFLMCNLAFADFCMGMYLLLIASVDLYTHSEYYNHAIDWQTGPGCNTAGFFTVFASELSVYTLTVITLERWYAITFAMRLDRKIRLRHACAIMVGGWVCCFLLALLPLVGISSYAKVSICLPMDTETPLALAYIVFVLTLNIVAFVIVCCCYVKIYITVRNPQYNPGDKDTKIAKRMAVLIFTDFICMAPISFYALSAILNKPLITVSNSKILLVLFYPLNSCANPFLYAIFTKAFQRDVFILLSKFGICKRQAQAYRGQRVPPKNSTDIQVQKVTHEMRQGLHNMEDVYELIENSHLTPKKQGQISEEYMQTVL
In short: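 TSHR-HEK293 cells were plated and held 18 h at 37C/5% CO2, then given compound plus Ro20-1724 and stimulated with TSH at 1.5 ng/mL final. After 30 min at room temperature, cAMP was detected with cAMP-d2/anti-cAMP-cryptate (1 h) by fluorescence.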

[10] = qHTS assay to identify small molecule agonists of the estrogen receptor alpha (ER-alpha) signaling pathway in the presence of an antagonist - cell viability counter screen (AID 1259386);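 also: series mostly up to about 92 µM; cells exposed to compounds for 22 h at 37 °C before the viability read; nearly all actives have a fitted effect of over 30% in size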
In short: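 Cytotoxicity was measured in parallel with the ERE-luciferase agonist screen, in the same wells. The cells were VM7Luc4E2, which endogenously express ER-alpha, and treatment was with compounds plus 10.0nM ICI-182,780 for 22hr.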

[11] = target: Progesterone receptor (Homo sapiens) (UniProt P06401); test: qHTS assay to identify small molecule agonists of the progesterone receptor (PR) signaling pathway (AID 1346784; calls by dose curve; also: nearly all actives have a fitted effect of over 30% in size)
Progesterone receptor (Homo sapiens), sequence (P06401 whole entry, looked up): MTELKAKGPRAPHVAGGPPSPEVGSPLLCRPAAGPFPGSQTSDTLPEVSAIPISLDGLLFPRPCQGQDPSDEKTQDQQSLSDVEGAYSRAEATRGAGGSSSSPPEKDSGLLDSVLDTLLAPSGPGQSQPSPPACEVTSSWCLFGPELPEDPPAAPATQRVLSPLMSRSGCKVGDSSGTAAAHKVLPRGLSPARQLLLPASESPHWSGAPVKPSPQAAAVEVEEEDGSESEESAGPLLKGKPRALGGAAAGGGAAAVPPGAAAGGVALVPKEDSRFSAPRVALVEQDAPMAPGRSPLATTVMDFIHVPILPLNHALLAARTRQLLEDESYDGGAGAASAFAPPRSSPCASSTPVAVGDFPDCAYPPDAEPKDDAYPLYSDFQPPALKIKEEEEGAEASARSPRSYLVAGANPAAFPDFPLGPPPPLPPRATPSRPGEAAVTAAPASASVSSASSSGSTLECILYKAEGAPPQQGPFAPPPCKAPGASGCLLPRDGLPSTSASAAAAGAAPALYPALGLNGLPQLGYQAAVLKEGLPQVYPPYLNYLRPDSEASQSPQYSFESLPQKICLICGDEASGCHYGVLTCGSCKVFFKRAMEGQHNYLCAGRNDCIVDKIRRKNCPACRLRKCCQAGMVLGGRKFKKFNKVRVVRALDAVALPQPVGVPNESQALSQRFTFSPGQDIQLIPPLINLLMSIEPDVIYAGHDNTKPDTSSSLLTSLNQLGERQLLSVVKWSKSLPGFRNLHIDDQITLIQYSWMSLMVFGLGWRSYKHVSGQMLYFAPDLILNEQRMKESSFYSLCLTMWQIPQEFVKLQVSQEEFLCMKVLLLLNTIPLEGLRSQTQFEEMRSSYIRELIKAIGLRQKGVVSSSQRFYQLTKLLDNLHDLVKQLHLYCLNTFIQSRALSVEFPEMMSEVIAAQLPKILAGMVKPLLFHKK
In short: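 The screen uses PR-UAS-bla HEK 293T cells in charcoal-stripped serum (2%). Compounds are applied for 16 hr at 37C after a 6 hr pre-incubation, and reporter activity is detected with a FRET beta-lactamase substrate after 2 hr at room temperature.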

[12] = target: Progesterone receptor (Homo sapiens) (UniProt P06401); test: qHTS assay to identify small molecule antagonists of the progesterone receptor (PR) signaling pathway (AID 1346795; active = well fitted inhibition curve with a large enough effect in the signal ratio in the repeat runs, not every such curve was filed as active; the % refers to the signal ratio)
In short: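 After 6 hr plating at 37C in 2% stripped-serum medium, PR-UAS-bla HEK293T cells got compounds, then 1 nM R5020. Sixteen hours later, LiveBLAzer substrate was applied for 2 hr at room temperature and fluorescence was recorded.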

[13] = qHTS assay to identify small molecule antagonists of the progesterone receptor (PR) signaling pathway - cell viability counter screen (AID 1346798); also: series mostly up to about 92 µM; nearly all actives have a fitted effect of over 50% in size
In short: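 Viability was determined by ATP-based luminescence (CellTiter-Glo) in PR-UAS-bla HEK293T cells cultured in 2% charcoal-stripped serum and incubated 16 hr with compounds under R5020 stimulation.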

[14] = qHTS assay to identify small molecule agonists of the progesterone receptor (PR) signaling pathway - cell viability counter screen (AID 1346799; calls by dose curve; also: nearly all actives have a fitted effect of over 45% in size)
In short: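 Viability was scored by ATP luminescence (CellTiter-Glo, 30 min, room temperature) in the same wells used for the reporter readout, after 16 hr compound exposure of PR-UAS-bla HEK293T cells.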

[15] = qHTS assay to identify small molecule antagonists of the TGF-beta/Smad signaling pathway - cell viability counter screen (AID 1346824); also: nearly all actives have a fitted effect of over 50% in size
In short: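 SBE-bla HEK 293T cells were plated overnight at 37 C, then given compounds in DMSO plus TGF-beta1 (added as 0.25 ng/mL solution) for 5 hr. After the bla read, CellTiter-Glo was added to the same wells and luminescence read after 30 min at room temperature.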

[16] = qHTS assay to identify small molecule agonists of the TGF-beta/Smad signaling pathway - cell viability counter screen (AID 1346829); also: top concentration of the series differs between compounds; nearly all actives have a fitted effect of over 45% in size
In short: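 Cytotoxicity counter screen: CellTiter-Glo luminescence (30 min, room temperature) measured in the SBE-bla HEK 293T reporter wells after 5 hr compound treatment at 37 C and the 2 hr substrate step.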

[17] = qHTS assay to identify small molecule agonists of the TGF-beta/Smad signaling pathway (AID 1346859; active = well fitted activation curve with a large enough effect in the signal ratio in the repeat runs, not every such curve was filed as active; the % refers to the signal ratio; also: series mostly up to about 77 µM)
In short: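 Dual-wavelength fluorescence (460/530 nm emission) quantified beta-lactamase expression under the Smad binding element in HEK 293T cells following 5 hr compound treatment at 37 C.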

[18] = target: Thyrotropin-releasing hormone receptor (Homo sapiens) (UniProt P34981); test: qHTS assay to identify small molecule antagonists of the thyrotropin-releasing hormone receptor (TRHR) signaling pathway (AID 1346877; active = well fitted inhibition curve with a large enough effect in the repeat runs, not every such curve was filed as active; also: series mostly up to about 51 µM)
Thyrotropin-releasing hormone receptor (Homo sapiens), sequence (P34981 whole entry, looked up): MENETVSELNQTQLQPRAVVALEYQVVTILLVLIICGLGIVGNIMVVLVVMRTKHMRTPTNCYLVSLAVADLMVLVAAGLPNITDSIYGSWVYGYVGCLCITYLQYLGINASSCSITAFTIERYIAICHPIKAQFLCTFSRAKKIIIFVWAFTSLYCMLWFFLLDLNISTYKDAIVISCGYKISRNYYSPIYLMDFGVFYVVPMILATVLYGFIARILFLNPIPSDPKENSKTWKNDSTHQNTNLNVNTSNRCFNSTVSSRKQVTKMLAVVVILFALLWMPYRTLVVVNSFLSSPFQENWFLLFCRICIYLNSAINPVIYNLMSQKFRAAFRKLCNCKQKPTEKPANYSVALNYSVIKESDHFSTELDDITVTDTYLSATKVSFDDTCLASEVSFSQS
In short: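 Antagonism is measured as suppression of the calcium response to 1 nM TRH in TRHR-HEK293 cells that have been dye-loaded for 2 h at 37 °C after overnight plating. Each compound is tested at 15 concentrations in triplicate.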

[19] = target: Androgen receptor (Homo sapiens) (UniProt P10275); test: qHTS assay to identify small molecule agonists of the androgen receptor (AR) signaling pathway in the presence of an antagonist (AID 1259381; calls by dose curve; also: nearly all actives have a fitted effect of over 15% in size)
Androgen receptor (Homo sapiens), sequence (P10275 whole entry, looked up): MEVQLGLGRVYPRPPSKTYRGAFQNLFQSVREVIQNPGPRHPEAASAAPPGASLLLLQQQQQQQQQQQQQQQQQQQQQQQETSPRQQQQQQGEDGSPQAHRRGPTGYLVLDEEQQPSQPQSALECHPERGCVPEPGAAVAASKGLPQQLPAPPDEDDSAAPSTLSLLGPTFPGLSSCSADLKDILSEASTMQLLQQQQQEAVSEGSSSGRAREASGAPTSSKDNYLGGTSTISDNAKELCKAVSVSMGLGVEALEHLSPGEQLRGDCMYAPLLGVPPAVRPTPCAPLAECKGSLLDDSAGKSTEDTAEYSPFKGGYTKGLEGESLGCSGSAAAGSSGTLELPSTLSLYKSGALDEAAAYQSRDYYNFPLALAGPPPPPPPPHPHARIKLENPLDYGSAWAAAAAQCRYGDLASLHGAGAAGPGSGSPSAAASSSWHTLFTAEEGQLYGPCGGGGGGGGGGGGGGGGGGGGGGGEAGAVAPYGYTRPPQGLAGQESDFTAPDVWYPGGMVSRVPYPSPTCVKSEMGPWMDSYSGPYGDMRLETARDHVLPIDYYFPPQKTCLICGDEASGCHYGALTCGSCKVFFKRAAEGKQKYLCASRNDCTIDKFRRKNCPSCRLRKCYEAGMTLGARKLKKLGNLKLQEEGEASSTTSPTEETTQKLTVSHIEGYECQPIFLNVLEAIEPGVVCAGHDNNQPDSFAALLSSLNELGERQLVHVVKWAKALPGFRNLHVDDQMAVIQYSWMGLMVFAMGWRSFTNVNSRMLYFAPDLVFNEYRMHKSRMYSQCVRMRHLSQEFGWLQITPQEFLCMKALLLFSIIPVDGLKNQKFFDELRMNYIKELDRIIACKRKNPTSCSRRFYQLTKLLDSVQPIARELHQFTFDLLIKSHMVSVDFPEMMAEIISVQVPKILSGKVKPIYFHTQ
In short: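 Agonist-mode confirmation screen: human MDA-kb2 cells stably expressing luciferase under an MMTV promoter bearing AR and GR response elements, co-treated with 3.0uM nilutamide (final). Luminescence measured after 16hr compound incubation.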

[20] = target: Estrogen receptor (Homo sapiens) (UniProt P03372); test: qHTS assay to identify small molecule agonists of the estrogen receptor alpha (ER-alpha) signaling pathway in the presence of an antagonist (AID 1259383; calls by dose curve; also: top concentration of the series differs between compounds; nearly all actives have a fitted effect of over 15% in size)
Estrogen receptor (Homo sapiens), sequence (P03372 whole entry, looked up): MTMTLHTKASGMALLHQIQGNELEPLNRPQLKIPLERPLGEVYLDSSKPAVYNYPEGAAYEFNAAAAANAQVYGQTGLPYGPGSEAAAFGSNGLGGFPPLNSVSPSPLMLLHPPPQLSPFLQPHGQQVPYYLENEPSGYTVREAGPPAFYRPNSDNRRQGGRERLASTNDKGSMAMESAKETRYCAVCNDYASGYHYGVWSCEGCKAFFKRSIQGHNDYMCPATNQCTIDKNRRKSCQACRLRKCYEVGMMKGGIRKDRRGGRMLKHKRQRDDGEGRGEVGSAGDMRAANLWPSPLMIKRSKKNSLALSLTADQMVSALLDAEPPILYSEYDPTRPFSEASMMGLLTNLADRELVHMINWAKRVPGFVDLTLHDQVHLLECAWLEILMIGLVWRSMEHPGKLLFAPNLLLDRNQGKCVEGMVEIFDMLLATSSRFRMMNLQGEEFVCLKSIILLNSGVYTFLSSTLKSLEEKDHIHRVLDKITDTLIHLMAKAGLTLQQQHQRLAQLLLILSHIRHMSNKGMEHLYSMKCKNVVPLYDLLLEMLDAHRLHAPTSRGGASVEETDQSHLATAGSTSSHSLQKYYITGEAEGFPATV
In short: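 Agonist-mode confirmation in the presence of the ER antagonist ICI-182,780 at 10.0nM final. Breast-derived VM7Luc4E2 reporter cells were exposed to compounds for 22hr, and ERE-driven luciferase was quantified by luminescence.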

Measured: Potency

OCc1ccco1
not listed: [19] | [20]
inactive: all other assays above

CNC(=O)O/N=C(\SC)C(=O)N(C)C
not listed: [5] | [18]
inactive: all other assays above

Cc1ccc(O)c(C)c1
not listed: [19] | [20]
inactive: all other assays above

O=[N+]([O-])c1ccc(Cl)cc1
42.9 µM (active) and inactive: [2]
not listed: [19] | [20]
inactive: all other assays above

CN(C)C(=O)Nc1cccc(C(F)(F)F)c1
not listed: [19] | [20]
inactive: all other assays above

C[C@]12CC[C@H](O)CC1=CC[C@@H]1[C@@H]2CC[C@]2(C)C(=O)CC[C@@H]12
active: [2] 1.37 µM and 19.3 µM | [3] 386 nM and 473 nM | [6] 48.6 µM and 27.3 µM
not listed: [4] | [12] | [17] | [18] | [19] | [20]
inactive: all other assays above

CN(C)CCC#N
not listed: [8] | [9] | [19] | [20]
inactive: all other assays above

COC(=O)Nc1cccc(OC(=O)Nc2cccc(C)c2)c1
not listed: [8] | [9] | [18] | [19] | [20]
inactive: all other assays above
